Hits are enriched below; roughly 7.8% of the tested compounds scored in any of these assays.
HCV inh – qHTS Assay for Inhibitors of Hepatitis C Virus (HCV); Huh7.5.1 HCVcc-Cre infection, luciferase reporter, 44 h; Potency, µM (series often up to 41.8 µM), inactives show at the highest dose activity change, negative = inhibition, most hits filed as inhibitors; 340,000 tested, 3.4% active; active = well fitted inhibition curve with a large enough effect; inconclusive = small, poorly fitted or top-dose-only effect, or another doubt; inactive = no such curve, though single readings can be large or run the other way; also: potency is read from the fitted curve at half-maximal effect
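Infectious HCV cell culture screen: compound-treated cells (1,000/well, pre-plated 4 h) are infected with HCVcc-Cre at roughly 0.5 moi and grown 44 h. Infection is quantified by luciferase signal after 15 min substrate incubation at room temperature.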
Marburg entry inh – qHTS for inhibitors of binding or entry into cells for Marburg Virus | Marburg virus pseudotyped entry inhibition, cell reporter | Potency, µM (highest dose often 37.8 µM), for the others: at the highest dose activity change, negative = inhibition, usual class: inhibitors | 300,000 tested, 1.8% active; calls by dose curve; tested in HEK293 cells; also: potency is read from the fitted curve at half-maximal effect
VACV mCherry inh – qHTS for Stage-Specific Inhibitors of Vaccinia Orthopoxvirus: mCherry Reporter Primary qHTS; Potency, µM (doses to about 36.5 µM), for inactives: top-dose activity change, negative = inhibition, most hits filed as inhibitors; 310,000 tested, 0.63% active; Vaccinia virus mCherry reporter infection, fluorescence; calls by dose curve; tested in A549 cells; also: potency is read from the fitted curve at half-maximal effect; nearly all actives have a fitted effect of over 35% in size
VACV Venus inh – qHTS for Stage-Specific Inhibitors of Vaccinia Orthopoxvirus: Venus Reporter Primary qHTS. Vaccinia virus Venus reporter expression, fluorescence. AID 720580, 2013. 330,000 tested, 0.46% active. Potency, µM (titrated, usually from 36.5 µM), for inactives: top-dose activity change, negative = inhibition, actives largely listed as inhibitors; calls by dose curve; tested in A549 cells; also: potency is read from the fitted curve at half-maximal effect; nearly all actives have a fitted effect of over 30% in size
LASV entry inh – qHTS for Inhibitors of binding or entry into cells for Lassa Virus. Lassa virus pseudotype entry inhibition, cell reporter. Potency, µM (titrated, usually from 37.9 µM), without a hit: at the highest dose activity change, negative = inhibition, hits mostly inhibitors. 300,000 tested, 1.2% active. AID 540256, 2011; calls by dose curve; tested in HEK293 cells; also: potency is read from the fitted curve at half-maximal effect; nearly all actives have a fitted effect of over 50% in size
HCMV antiviral – qHTS Assay for inhibitors of the human cytomegalovirus (HCMV); HFF cells, HCMV-luciferase reporter, 72 h; stronger effect = lower value; activity change, negative = inhibition, % at 57.5 µM; 410,000 tested, 4.5% active; AID 1259415, 2018; in the data active = activity change below about -60%; inconclusive = no clear call, values can overlap the other calls; inactive = above about -39%
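HFF cells seeded 16 h at 37C, treated with compounds, infected with luciferase-reporter HCMV at MOI 1 PFU/cell; luciferase read at 72 h post infection, normalized to buffer-only and Salinomycin controls.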
Active calls of the source: *; [ ] = remark or other dose. % is scaled to controls: 0 for no effect and ±100 for the full control effect.

Results for CC1(Cc2ccc3c(c2)OCO3)C(=O)Nc2c(Cl)ccc(Cl)c21 (stereo not drawn) ?
VACV mCherry inh: -8%; VACV Venus inh: -12%; HCMV antiviral: -68*

Results for Cc1ccc(NC(=O)c2cc(C)nc3ccccc23)cc1 ?
HCV inh: -30%; HCMV antiviral: 15

What do the screens show for `CSc1nc(N)nc2c1ncn2CC(=O)Nc1ccc(C)c(C)c1`?
HCV inh: 3.5µM*; VACV mCherry inh: -27%; VACV Venus inh: inconclusive; HCMV antiviral: -30

How did COc1cc(Cl)c(NS(=O)(=O)c2ccc3c(c2)CC(C)N3C(=O)C2CCC2)c(OC)c1 (stereo not drawn) do in these assays?
VACV mCherry inh: -18%[7.34 µM]; VACV Venus inh: -20%[7.34 µM]; LASV entry inh: inconclusive; HCMV antiviral: -86*

How did COc1cccc(OC)c1OCC(=O)Nc1ccc(S(=O)(=O)N2CCCC2)cc1 do in these assays?
HCV inh: 8.9µM*; HCMV antiviral: -25

What do the screens show for `COc1ccc(NC(=O)c2oc3ccc(S(=O)(=O)N4CCC5(CC4)OCCO5)cc3c2C)cc1Cl`?
VACV mCherry inh: -17%; VACV Venus inh: -22%; LASV entry inh: inconclusive; HCMV antiviral: inconclusive

How did Cn1nnnc1SCC(=O)Nc1cccc([N+](=O)[O-])c1 do in these assays?
HCV inh: -4%; Marburg entry inh: 8%[46.1 µM]; VACV mCherry inh: inactive; VACV Venus inh: -5%; LASV entry inh: 12%; HCMV antiviral: -68*

How did O=C(CCN1C(=O)c2ccccc2Sc2ncccc21)Nc1ccc(F)cc1F do in these assays?
VACV mCherry inh: -21%; VACV Venus inh: -12%; LASV entry inh: 5%[46.1 µM]; HCMV antiviral: -23

How did C/C(=N\NC(=O)Cc1c[nH]c2ccccc12)c1ccc2ccccc2c1 do in these assays?
HCV inh: -15%; Marburg entry inh: inconclusive; VACV mCherry inh: -18%; VACV Venus inh: -20%; LASV entry inh: 4µM*; HCMV antiviral: 81

What do the screens show for `CCc1ccccc1NC(=O)CN(c1ccccc1)S(=O)(=O)c1ccsc1C(=O)OC`?
VACV mCherry inh: -11%; VACV Venus inh: -4%; LASV entry inh: inconclusive; HCMV antiviral: 11

How did Cc1ccc(OCCCc2c(C)n[nH]c2C)cc1 do in these assays?
HCV inh: -29%; Marburg entry inh: inconclusive; VACV mCherry inh: -8%; VACV Venus inh: -18%; LASV entry inh: -9%[46.1 µM]; HCMV antiviral: inconclusive

Results for NNC(=O)Cn1c2c(c3c1CCCC3)CCCC2 ?
Marburg entry inh: 1%[46.1 µM]

What do the screens show for `COc1ccccc1CC(=O)N1CCCC1`?
HCV inh: 20%; Marburg entry inh: 19%; VACV mCherry inh: -13%; VACV Venus inh: 5%; LASV entry inh: 6%; HCMV antiviral: -7

What do the screens show for `COc1ccc(OC)c(CNC(=O)Cc2ccc(NC(=O)N3CCSc4ncccc43)cc2)c1`?
VACV mCherry inh: -14%; VACV Venus inh: -14%; LASV entry inh: 2%[46.1 µM]; HCMV antiviral: 0

Results for Cc1ccc(C)c(S(=O)(=O)NCCc2csc(-c3ccc(Cl)cc3)n2)c1 ?
VACV mCherry inh: -20%; VACV Venus inh: 0%; LASV entry inh: -12%[46.1 µM]; HCMV antiviral: -24

Results for CC1(C)[C@H]2CC[C@]1(C)[C@H](NC(=O)CCN1CCCCC1)C2 ?
Marburg entry inh: -19%

Results for CC(=O)c1ccc(NC(=O)c2cnn3c2NC(=C2CC2)C=C3C(F)F)cc1 ?
VACV mCherry inh: -5%; VACV Venus inh: -16%

What do the screens show for `COc1cccc(-n2c(SCC(=O)Nc3ccc4c(c3)CCC4)nc3ccccc3c2=O)c1`?
HCV inh: inconclusive; Marburg entry inh: inconclusive; VACV mCherry inh: inactive; VACV Venus inh: -13%; LASV entry inh: inconclusive; HCMV antiviral: -70*

How did O=C(Nc1nccs1)c1c(O)c2cccc3c2n(c1=O)CCC3 do in these assays?
HCMV antiviral: -95*

Results for CC1CCc2sc(C(=O)NC3CCN(Cc4ccccc4)CC3)cc2C1 (stereo not drawn) ?
HCV inh: 11µM*; HCMV antiviral: inconclusive

Results for COc1ccc(C(c2nnnn2Cc2cccs2)N2CCN(c3ccc(F)cc3)CC2)cc1OC (stereo not drawn) ?
HCV inh: -20%; Marburg entry inh: inconclusive; VACV mCherry inh: -24%; VACV Venus inh: -17%; LASV entry inh: 8.2µM*; HCMV antiviral: 20

Results for CCN(C(=O)CCS(=O)(=O)c1cc2c(cc1C)NC(=O)CO2)c1cccc(C)c1 ?
VACV mCherry inh: 6%; VACV Venus inh: 5%; LASV entry inh: 12%[46.1 µM]; HCMV antiviral: -103*

Results for COc1ccc(S(=O)(=O)c2c(Nc3ccc(C)cc3)sc(C(=O)c3ccc4c(c3)OCO4)c2N)cc1 ?
VACV mCherry inh: 1%; VACV Venus inh: -4%; LASV entry inh: -1%[46.1 µM]; HCMV antiviral: 0

What do the screens show for `O=C(Nc1ccc(N2CCCCCC2)cc1)c1cccc(S(=O)(=O)N2CCOCC2)c1`?
HCV inh: 2.5µM*; Marburg entry inh: inconclusive; VACV mCherry inh: -22%; VACV Venus inh: -24%; LASV entry inh: inconclusive; HCMV antiviral: -74*

How did CC(/C=N/NC(=O)c1n[nH]c2c1CCC2)=C\c1ccccc1 do in these assays?
HCV inh: inconclusive; Marburg entry inh: inconclusive; LASV entry inh: inconclusive; HCMV antiviral: -88*

How did COc1ccccc1-c1cc2c(Nc3cc(OC)c(OC)c(OC)c3)nccc2n1C do in these assays?
HCMV antiviral: -39

Results for Cc1ccc(S(=O)(=O)N(CC(=O)N2CCC(C)CC2)c2ccccc2)cc1 ?
HCV inh: 19%; Marburg entry inh: -20%[46.1 µM]; VACV mCherry inh: -25%; VACV Venus inh: -19%; LASV entry inh: -19%; HCMV antiviral: -28

How did COC(=O)CSc1ncnc2scc(-c3ccccc3)c12 do in these assays?
HCV inh: -15%; Marburg entry inh: -3%[46.1 µM]; VACV mCherry inh: -15%; VACV Venus inh: -20%; LASV entry inh: -20%; HCMV antiviral: -29

Results for O=c1cc(C(F)(F)F)[nH]c2ccc(C(F)(F)F)cc12 ?
HCV inh: inconclusive; Marburg entry inh: inconclusive; VACV mCherry inh: -28%; VACV Venus inh: inconclusive; LASV entry inh: inconclusive; HCMV antiviral: -97*

What do the screens show for `CCCCNC(=O)c1cc(-c2ccc(OC)cc2)nc2n[nH]c(-c3cccc([N+](=O)[O-])c3)c12`?
VACV mCherry inh: -23%; VACV Venus inh: -14%; LASV entry inh: -8%[46.1 µM]; HCMV antiviral: inconclusive
